We go through 17 compounds from PubChem BioAssay.

A number with no mark means an inactive call. Calls of active or inactive are those of the source.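 How the source made its calls, unless noted: active means compound raises GLP1 secretion from the human gut endocrine cells, with no numeric limit stated; inactive means the rest.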

The nature of experiment [1]: stimulators of insulin release from INS-1E, primary screen, cell-based, 5 mM glucose, NPC library (AID 1117329;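 active means compound raises insulin release from rat beta cells at 5 mM glucose, no numeric limit stated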; further: reference of the scale not given here). The following applies: rat INS-1E insulin secretion, at 10 µM, hits give high values.
Experiment [2] in a line: growth inhibition of GSK3B-pretreated HCT116 cells – cell-based, CellTiter-Glo, 0.2 to 20 µM (AID 1117336;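 active means compounds lowering colon cancer cell viability after pretreatment blocking the GSK3B kinase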). Particulars: HCT116 viability after GSK3B inhibitor, at 20 µM, hits give high values.
A short description of experiment [3]: inhibition of endothelial tube formation, primary screen, imaging, VEGF stimulated, CD31 staining, tube area, NPC library (AID 1117340;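 active means compound that reduces growth-factor-driven endothelial tube area in a mixed cell culture, no cutoff stated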). Particulars: VEGF-stimulated ADSC/ECFC co-culture, at 10 µM, hits give high values.
Experiment [4] is described as follows: GLP1 release stimulators, primary, NCI-H716, NPC library (AID 1117341). Further: reference of the scale not given here. Particulars: NCI-H716 cells, at 10 µM, hits give high values.
The nature of experiment [5]: HCT116 colon cancer cell growth inhibition, primary screen, CellTiter-Glo luminescence, NPC library (AID 1117342;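 active means compounds that lower survival of HCT116 colon cancer cells in the luminescence readout, no numeric limit stated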). The following applies: at 20 µM (top of the series).
Experiment [6] can be described thus: reduced SW480 viability measured with CellTiter-Glo, NPC library, primary (AID 1117343;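 active means compounds that lower viability of the colon cancer cells in the luminescence readout, with no numeric limit stated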). The following applies: CellTiter-Glo luminescence; at 20 µM (top of the series).
A short description of experiment [7]: NPC library primary testing for decreased DLD-1 cell viability via CellTiter-Glo (AID 1117346;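 active means compounds that lower survival of DLD-1 colon cancer cells in the luminescence readout, no cutoff given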). Particulars: DLD-1 viability, CellTiter-Glo luminescence; at 20 µM (top of the series).
The target of experiment [8] is 6-phosphogluconate dehydrogenase, decarboxylating (Homo sapiens) (UniProt P52209). Put plainly: inhibition of human phosphogluconate dehydrogenase – biochemical, recombinant enzyme, NADPH absorbance, primary screen (AID 1159550;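 active means at least 20% inhibition of 6-phosphogluconate dehydrogenase activity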). Particulars: recombinant 6PGD, NADPH absorbance 341 nm; at 10 µM; hits give high values.
Chain of 6-phosphogluconate dehydrogenase, decarboxylating (Homo sapiens) (P52209 whole entry, looked up): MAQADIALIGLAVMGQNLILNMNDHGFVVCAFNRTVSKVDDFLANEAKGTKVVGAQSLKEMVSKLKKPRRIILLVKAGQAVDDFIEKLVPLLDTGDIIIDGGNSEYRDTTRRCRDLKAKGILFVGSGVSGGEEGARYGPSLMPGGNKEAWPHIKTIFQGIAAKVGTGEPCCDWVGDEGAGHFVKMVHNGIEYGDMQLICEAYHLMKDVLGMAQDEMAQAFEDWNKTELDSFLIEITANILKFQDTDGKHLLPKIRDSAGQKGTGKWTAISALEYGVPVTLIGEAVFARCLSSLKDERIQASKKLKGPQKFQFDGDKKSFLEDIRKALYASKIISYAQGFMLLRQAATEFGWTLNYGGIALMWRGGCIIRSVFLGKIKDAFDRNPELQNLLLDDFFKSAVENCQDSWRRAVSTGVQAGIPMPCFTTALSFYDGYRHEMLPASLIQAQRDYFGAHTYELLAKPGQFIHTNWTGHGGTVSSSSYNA

For the compound `CN1CCN(CCCN2c3ccccc3Sc3ccc(Cl)cc32)CC1`, the insulin secretion stimulation in experiment [1] was 3.6%. Besides, in experiment [2], the viability decrease is 13%. In experiment [3], the tube area decrease is 47.3% (active). Besides, in experiment [4], the GLP1 secretion stimulation was 17.2%. Further, the inhibition of viability in experiment [5] was 86% (active). For the same compound, the viability decrease (inhibition) is 137% (active) in experiment [6] and 94.4% (active) in experiment [7]. In experiment [8], the inhibition was 5.8%.

Take `CN1CCN(CC(=O)N2c3ccccc3C(=O)Nc3cccnc32)CC1`: in experiment [1], the insulin secretion stimulation was -1.3%. The viability decrease in experiment [2] is -6.7%. For the same compound, the tube area decrease in experiment [3] was 7.8%. The GLP1 secretion stimulation in experiment [4] was -0.5%. The inhibition of viability in experiment [5] was -2.2%. The viability decrease (inhibition) in experiment [6] is -14.1%; in experiment [7], 5.4%. Further, in experiment [8], the inhibition is 7.85%.

With `O=c1oc2cc(O)ccc2s1`, the insulin secretion stimulation in experiment [1] was 2.9%. The viability decrease in experiment [2] is -9.5%. Further, the tube area decrease in experiment [3] was 11.8%. Also, the GLP1 secretion stimulation in experiment [4] was -4.3%. The inhibition of viability in experiment [5] is -4.7%. For the same compound, the viability decrease (inhibition) in experiment [6] was 3.7% (active); in experiment [7] it was 10.2%. The inhibition in experiment [8] is 11.7%.

With `O=C(CCCN1CCN(c2ccccn2)CC1)c1ccc(F)cc1`, the insulin secretion stimulation in experiment [1] is 7.45%. Moreover, the viability decrease in experiment [2] is 31.5%. In addition, the tube area decrease in experiment [3] is -12.3%. The GLP1 secretion stimulation in experiment [4] is -0.3%. Further, the inhibition of viability in experiment [5] is 51% (active). Further, the viability decrease (inhibition) in experiment [6] was 11.4%; in experiment [7], 20.2%. The inhibition in experiment [8] is 1.29%.

On to `CCCCOC(=O)c1ccc(N)cc1`, for which the insulin secretion stimulation in experiment [1] is 0.4%. The viability decrease in experiment [2] was 27.7%. In addition, the tube area decrease in experiment [3] is 20.7%. Further, in experiment [4], the GLP1 secretion stimulation is 0.1%. Moreover, in experiment [5], the inhibition of viability is -21.1%. Besides, the viability decrease (inhibition) in experiment [6] is 118% (active); in experiment [7], 59.9% (active). Besides, in experiment [8], the inhibition was -3.52%.

Take `Cc1nnc(SCC2=C(C(=O)O)N3C(=O)[C@@H](NC(=O)Cn4cnnn4)[C@H]3SC2)s1`: the insulin secretion stimulation in experiment [1] was -1.7%. In experiment [2], the viability decrease was 3.2%. Besides, the tube area decrease in experiment [3] was 10.5%. Moreover, the GLP1 secretion stimulation in experiment [4] was 2.7%. In addition, the inhibition of viability in experiment [5] was 1.2%. For the same compound, the viability decrease (inhibition) was 4.8% in experiment [6] and -22.3% in experiment [7]. In experiment [8], the inhibition is 1.44%.

`Nc1c2ccccc2nc2ccccc12`: in experiment [1], the insulin secretion stimulation is 39.7% (active). Further, the viability decrease in experiment [2] was 49.2% (active). For the same compound, the tube area decrease in experiment [3] was 81.5% (active). In addition, the GLP1 secretion stimulation in experiment [4] was 11.4%. Further, in experiment [5], the inhibition of viability is 105% (active). Also, the viability decrease (inhibition) in experiment [6] was 107% (active); in experiment [7] it was 49% (active). Besides, the inhibition in experiment [8] is -6.58%.

For the compound `CC(=O)Nc1ccc(O)cc1`, the insulin secretion stimulation in experiment [1] is -0.1%. For the same compound, in experiment [2], the viability decrease was 9.25%. Further, the tube area decrease in experiment [3] is -15.2%. In addition, the GLP1 secretion stimulation in experiment [4] is 1.9%. In addition, the inhibition of viability in experiment [5] was 1.2%. In addition, the viability decrease (inhibition) was 34.3% in experiment [6] and 3.3% in experiment [7]. Also, the inhibition in experiment [8] is 13.8%.

For `Cc1nnc(NS(=O)(=O)c2ccc(N)cc2)s1`, the insulin secretion stimulation in experiment [1] was -2.4%. In experiment [2], the viability decrease was 6.15%. Moreover, the tube area decrease in experiment [3] is 19.3%. The GLP1 secretion stimulation in experiment [4] was 2.8%. The inhibition of viability in experiment [5] was 0.2%. The values for the viability decrease (inhibition) in experiment [6] and in experiment [7] were 86.3% (active) and 3.2%, respectively. In addition, the inhibition in experiment [8] is -8.84%.

In the case of `CC(=O)[C@@]1(O)CC[C@H]2[C@@H]3C[C@H](C)C4=CC(=O)C=C[C@]4(C)[C@@]3(F)[C@@H](O)C[C@@]21C`, in experiment [1], the insulin secretion stimulation was -1.1%. Also, in experiment [2], the viability decrease is -45.9%. For the same compound, the tube area decrease in experiment [3] is -16%. For the same compound, the GLP1 secretion stimulation in experiment [4] was -0.3%. For the same compound, the inhibition of viability in experiment [5] was -1.33%. Moreover, the values for the viability decrease (inhibition) in experiment [6] and in experiment [7] were -18.3% and -7.2%, respectively. The inhibition in experiment [8] is 15.2%.

In the case of `COc1ccc(C(=O)c2ccccc2)c(O)c1`, the insulin secretion stimulation in experiment [1] was -2.9%. The viability decrease in experiment [2] was -5.25%. Further, the tube area decrease in experiment [3] was 6.3%. In addition, the GLP1 secretion stimulation in experiment [4] was 0.5%. The inhibition of viability in experiment [5] was 14.4%. Moreover, the viability decrease (inhibition) in experiment [6] is 3.3%; in experiment [7], -0.05%. The inhibition in experiment [8] is -7.36%.

As for `CN1CCN(C2=Nc3ccccc3Oc3ccc(Cl)cc32)CC1`, the insulin secretion stimulation in experiment [1] is 0.1%. The viability decrease in experiment [2] is -29.5%. Besides, in experiment [3], the tube area decrease is 43.3% (active). In addition, in experiment [4], the GLP1 secretion stimulation was 1.6%. Moreover, in experiment [5], the inhibition of viability was 30.1%. Besides, the viability decrease (inhibition) in experiment [6] is 107% (active); in experiment [7], 85% (active). In addition, the inhibition in experiment [8] is -14%.

Turning to `O=C(O)c1cc(O)c(O)c(O)c1`, the insulin secretion stimulation in experiment [1] is -0.6%. Besides, the viability decrease in experiment [2] was 44.8%. Moreover, the tube area decrease in experiment [3] is -2.4%. In experiment [4], the GLP1 secretion stimulation was 5.1%. Moreover, the inhibition of viability in experiment [5] was 1.3%. Further, the results for the viability decrease (inhibition) in experiment [6] and in experiment [7] were 36.1% and 39.5%, respectively. The inhibition in experiment [8] is 3.08%.

For the compound `Nc1ccc(C(=O)Oc2ccccc2)c(O)c1`, the insulin secretion stimulation in experiment [1] was 0.9%. For the same compound, the viability decrease in experiment [2] was -26.7%. The tube area decrease in experiment [3] was 4.5%. For the same compound, the GLP1 secretion stimulation in experiment [4] was 0.7%. Further, the inhibition of viability in experiment [5] was 3%. In addition, the viability decrease (inhibition) in experiment [6] was -17.2%; in experiment [7] it was 17.2%. The inhibition in experiment [8] is -7.23%.

In the case of `CCOc1ccc(NC(C)=O)cc1`, the insulin secretion stimulation in experiment [1] is -2.2%. In addition, the viability decrease in experiment [2] is -4.8%. Besides, the tube area decrease in experiment [3] was -16.7%. For the same compound, the GLP1 secretion stimulation in experiment [4] was 4.4%. For the same compound, the inhibition of viability in experiment [5] is -24.5%. Also, the figures for the viability decrease (inhibition) in experiment [6] and in experiment [7] were 104% (active) and -6.2%, respectively. Further, the inhibition in experiment [8] was 5.26%.

With `O=C1OC(c2ccc(O)cc2)(c2ccc(O)cc2)c2ccccc21`, the insulin secretion stimulation in experiment [1] is 11.5%. Besides, the viability decrease in experiment [2] is 31.1%. For the same compound, the tube area decrease in experiment [3] is 14.1%. Also, in experiment [4], the GLP1 secretion stimulation was 11.8%. In experiment [5], the inhibition of viability was 12%. For the same compound, the viability decrease (inhibition) was 80.7% (active) in experiment [6] and 43.5% in experiment [7]. The inhibition in experiment [8] was -2.11%.

Consider `Cc1cc(NC(=O)C2=C(O)c3ccccc3S(=O)(=O)N2C)no1`, for which the insulin secretion stimulation in experiment [1] was -1.3%. The viability decrease in experiment [2] is -24.5%. For the same compound, the tube area decrease in experiment [3] is 14.8%. Besides, the GLP1 secretion stimulation in experiment [4] is -2.4%. For the same compound, the inhibition of viability in experiment [5] is 4.6%. For the same compound, the figures for the viability decrease (inhibition) in experiment [6] and in experiment [7] were -6% and -7.2%, respectively. Moreover, the inhibition in experiment [8] is 0.485%.
